The full ranking holds about 59,000 sequences; the median of the read-out is about -0.00055, and the lowest 2% start at about -2. This excerpt belongs to a sample that is enriched for the lowest values.

The nature of the experiment: Identification of proteins required for the processing of the EWS-FLI1 nascent transcript.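 Also: robust z of luciferase light less the median z of siRNAs with the same seed.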 As to conditions: TC32 Ewing sarcoma NR0B1-luc vs CMV-luc (EWS-FLI1 target promoter against control promoter), 48 h; screened at 20 nM (by protocol). The procedure, abridged:
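Parallel TC32-NR0B1-luc and TC32-CMV-luc reverse transfections with 20 nM siRNA in RPMI-1640/10% FBS, luciferase measured 48 h later. Seed-adjusted z-scores from normalized, z-score-MAD transformed data; AllStars negative and siGL4 controls on each plate.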
In turn, UUUACUGGGAUAGUUAAUC against C2CD4A displayed a seed-corrected z-score of 1.08.

As to ACCCUUAUGAAUUACACCC against PSMD1, the seed-corrected z-score is -4.24. The result for UUUCCCAUCAGGGUUAAGC against OR2A12 reads -0.365; that for UUGCGGGUGACAAUCUCCC against CROCC, 0.165. For UAUGAUGGAGGCGUAGUUC against MYCL, the seed-corrected z-score is 0.678.

For UUUCGUCUCAGCACUGCAC against ANKMY1, the seed-corrected z-score is 0.0118. The result for UACAGGGACACCACCUUGC against BOK reads -0.14; that for UUCUGAAACAAGCCCUUGC against CCDC103, -2.08; that for UUUACGAUAAUCAACCUUC against BCO1, 0.641. The result for UUUGGAAUCCUUUACUUGG against GLE1 reads 0.251. The figure for UAUCUUUAUCAAAACCUCG against EFCAB1 is -0.824; for UGUUCUAUAGGUAACACUC against ZNF559 it is -0.628. On to UGCUGUAAAGUUUUAGUCC against SLC35A5, for which the seed-corrected z-score was -0.426. The result for UAUUUCACCAUCUCCGAGC against MAGEF1 reads -2.32; that for UGCCGAACCACUUCCAGAG against TNRC18P2, -1.02; that for AACACUAUUUAGCUCAUUC against TARBP1, 0.0464.

UCUCUUUGUGGUGUACUUG against FGF13: the seed-corrected z-score was -12.9. UUUUAUUCUUUCGCUUUUU against MEAF6 gave a seed-corrected z-score of -1.39. The figure for UCCGCAUGAACUCGUAGCU against PLEKHJ1 is 0.0613; for UAGAUGUGCAUGUAGGUGA against ADO it is 0.279; for AUUGUUUGUGGUAUUGUAG against CRHR1 it is 0.211. The figure for UACCGGGAUACAUGCAUGC against KIAA1551 is -2.73; for UCGGAUGUAUCUGAGGUGC against DCAF8L1 it is -0.269. The figure for AUUGUUCCCAUAGAGUUCC against BCL2L1 is 3.29; for UCGUUUACAAACAUGAGUC against MPDZ it is 0.35; for UGUACUUUAAUAGAGAUAC against MRPS10 it is -0.197.

Sequence UACAAUACUAUUUCGAAUC against ZNF44 showed a seed-corrected z-score of -0.235.

UUGUCCUUCAGGAACACCG against EPB41L1 gave a seed-corrected z-score of 0.385. The figure for UAUCUUCGUACUCAUUUGG against TNFAIP6 is -2.49; for UUCGUGUAGGGUGUGUAGC against OSGIN1 it is 0.000927; for UAAGGUAAUGAUUACCACC against RBKS it is -0.288. The result for UCGUGCUACACCAUGAGUC against CTTNBP2 reads 0.0923. Sequence AUUCUUAUCCCAGCGGAGC against PGM2L1 showed a seed-corrected z-score of 0.162. The result for UAUCUUCAGAUCGCUGUAC against ANKFY1 reads 0.715; that for UGCUUAACAAGAUCUGAAC against ZNF271P, -2.37.

On to UAUUAGGUCUUAUUUAUUC against NXNL2, for which the seed-corrected z-score was found to be 0.499. The figure for AAGUCUUCAAGAUCUAUUC against FGL2 is 0.334; for AUAGUAAAUAAACACUGCC against RHBDL2 it is -2.55. The result for AACAUAACAGUUGAAGUGA against TMEM244 reads -0.604.

Consider AAAGUAAAGAUAUGCGUGU against TBX21, for which the seed-corrected z-score is 1.07. The result for UCCAGGUCUAGAACUUGCG against DACH1 reads -0.158. AAUCUUGCAAGGUUACUAC against USP33 displayed a seed-corrected z-score of -1.31. Sequence UAAGUGGAAAUCCUCGGGC against WBP2NL displayed a seed-corrected z-score of 1.46. UGCUUAGCUUCUUUAACCC against PLIN2 registered a seed-corrected z-score of 0.638. The result for UAAGUUCUUGUAUCUUCCC against ATP6V1G3 reads 0.313; that for UUCCAGCACAUAUCGACUC against TMEM8B, -2.4.

Turning to UCCUGGAUACCUAACACCC against USP26, the seed-corrected z-score was 0.09.

The sequence UAAACAGGCACGAAGCUUC against RPAIN had a seed-corrected z-score of -0.43. The figure for UUCUUUGCCUCGCUUAUUC against OLFML2B is 0.806; for AAUGAGAAUAAAGUCUACC against OR51A4 it is -2.31; for UGAGUUCCGACACUCCAUC against EIF4EBP1 it is 0.187. The result for UAACAUACUGGUCCCAUUG against PCTP reads -1.08.

In turn, UAUGCGACAAAGAAUGACU against OR4N3P came in with a seed-corrected z-score of 0.242. The result for UGUAGGAUCUGUCUCCAGG against LOC728587 reads -0.669; that for AAAGUGAUUCCCACAGCUG against CCS, 1.5; that for AUUCAUUCUUAUUAAGUGC against GPX5, -0.0754. On to AUCGCUGUUAAGAAGCUCC against CIITA, for which the seed-corrected z-score was -0.918. The result for AAAUGUACAGAACUAUCUC against PADI2 reads -2.36; that for UGUUCAAUCUUGGAGCUGG against LRRC8E, 1.15. The figure for AUAGAUCCUAAAGAACUGG against GPR141 is -0.531. The figure for UUCGUGACUGUCAUCAUCC against CARD11 is 0.437. Regarding UUUGGGUAAAUAAUCCUUU against C4orf45, the seed-corrected z-score is -1.15. With UUGGGAUUAACACUUGUGA against LINC00851, the seed-corrected z-score is -2.42. The figure for ACACGGGCAAUGGAUUUCC against RPL35 is -0.426; for AACCUGAUAAUAACCAGAU against FAM96A it is 0.457. On to AGAGUGACCAGUCCGGUAG against CIDEA, for which the seed-corrected z-score is 0.43. In turn, UGCAUAGACAGAUUAAGCC against SEC22A showed a seed-corrected z-score of -0.0597. The result for UGCGUUUUCAGCUGGUUAC against MYNN reads -3.83; that for UGAGUUUGAAGGUGAAUUC against TMEM207, 0.374; that for UCGAUUUUGAGAAUCAAUG against VPS45, 0.271. Turning to AAGAUAGUCAAGCAUGUGC against ELMO3, the seed-corrected z-score is 0.733. The result for UCUGGUACUGUGAAGGGUC against TSPYL5 reads 0.606.

With ACCUUAGUAAGAUCCAUUC against OSBPL9, the seed-corrected z-score is 0.727. On to AUUGCAAAAGUAGAUUUAC against RPL26P30, for which the seed-corrected z-score is 0.181.

Sequence UGAGUUUCUCGCACGUCUC against WNT4 gave a seed-corrected z-score of -2.44.

Turning to UUGGGUCAAUCCAUUUCUC against C10orf55, the seed-corrected z-score is 0.749. The result for UUCUGGAUUCUGGGCAUCG against IFI6 reads -0.197; that for UAUUUAGCAAUGCAGAACU against RPP25L, 0.342. The result for UGAUGAUUAUCUUUGAAUG against IGFBP3 reads 0.761; that for UCCGAUACCGACAAUAACC against ADAM7, 0.224. The figure for UGCUUUCUCAGGGCAGCUC against ZFP42 is -0.0418; for AAGGUGGUAGGCACUUUGG against MAVS it is -2.67; for UUGACAUUUACUUCAGUUU against TRABD it is 0.607. As for UUGUUUGCAGGUUCUACUU against DDX19B, the seed-corrected z-score was -0.121. The result for ACCUCCAAAAUUUCACUGC against ZSCAN10 reads 0.616. Consider UCUGAUAGCAAUAACUUGG against PPCS, for which the seed-corrected z-score is -0.294. For the sequence AUACUCCACACCACAAAGC against LTB4R, the seed-corrected z-score is 0.354. UGAGGUUAUACGUUCCCUG against KIAA1549 yielded a seed-corrected z-score of -0.0625. The result for AUAUGCUUCACCUCUUUAC against SNTB2 reads -2.92; that for AGACUUGCGAACAUGAUUC against CGGBP1, 0.518; that for UUUCUUAUCACCAUCAAAC against PGD, 0.244. On to UGCUAUAGCACCAACAGCC against CLCN5, for which the seed-corrected z-score was -2.8. As to UUCUCCUUCAUCAAGUUCA against S100A7L2, the seed-corrected z-score worked out at 0.705. The figure for UCAAACACGAUGGAGGUCC against SLC29A4 is -0.131; for UUCGUUGCAAAUCCCAUGC against SPTLC2 it is -3.22.

UAUACGAUAAUGAAAUUCC against SPINK13 yielded a seed-corrected z-score of 0.358. The result for UCUUGAUAAGAGACCAGCU against PRR3 reads 0.373; that for UCAUUGUUGAUUUGGUCUC against 3-Sep, 1.43.

Turning to AGCGUAGUCAGUGUAGACC against DNAH2, the seed-corrected z-score turned out to be 0.323.

AUACCUGCAGUGAACAUUU against ECH1 gave a seed-corrected z-score of -3.28. The figure for UUACGAAUGGGCAAAAUUG against ZCWPW1 is -0.169; for UUAAUGGGAAGUUCUGGUG against ALG8 it is -0.153. The result for UGUUAUCCGAGUAUAAUAC against PSMD12 reads -2.56. AGUUCAUUAAAUAAGGUCC against TMEM33 displayed a seed-corrected z-score of 0.17. The result for AAGAGUAAUAGGCAAUUUC against SLC19A2 reads -0.574; that for AUUCGAAGUAGUUGUAGCC against FRY, 0.623.

In the case of AUCGUCCCAGUAAAUGUCC against BEST3, the seed-corrected z-score amounted to -0.819. The figure for UAUAGGUGUAGAUUACAGG against OR13G1 is -0.49. The result for UCCUUGUAGAGCUUGAUGG against TOP3B reads 1.26; that for UUUCGAAUUAACGCAACUG against HECTD1, 0.00197; that for UAUGCUUUUAGACGAUUGG against ASB14, -0.444. The result for UCGAUGUAGAGGAUGCUGA against GDF7 reads -2.35; that for UCUUGGAGUUCCGUCUUUG against FGF20, -0.184; that for AUCGGCAUUAAGAAUGUAG against EIF3L, -0.237. For the sequence UAGUUCAUAAUCCAAGUCC against COL6A3, the seed-corrected z-score was 0.0612. The result for UUGACUACGAUGAGCUUGC against ETV3L reads 1.16; that for UUUACGUCGUUCUUCUUCC against TXLNG, 0.0162. UCGGUUUUCCUCAAAAUGG against SESN1 displayed a seed-corrected z-score of 0.94.

Turning to UUUCGAAGUUGCAUGGUUG against KDM5D, the seed-corrected z-score was found to be -0.291. AGAUGUUCCACACUCUGCC against C1orf95 displayed a seed-corrected z-score of -3.59. The figure for UUCAUCAUCGAGGUCAUCC against DPF2 is -3.12; for AUCGUGCAAGGUGUUCUCC against BFSP2 it is 0.341.

Take UUUUGUCCCGGAACAUGCG against BCR: the seed-corrected z-score is -0.22. UCAAUGUUCACCACACGGC against PLEKHH1 returned a seed-corrected z-score of -2.41. As to ACAGCUAUUAAGAAGAAGU against PTGER3, the seed-corrected z-score was -0.312. The figure for UAGGCUUAGAGGUCCCAGC against LACRT is 2.39. The figure for UCCAGUUGUACUUCUUGCC against GFOD1 is -3.99; for UGAGCGAUUGUUAAAUGCC against ZNF781 it is -0.576; for UACUCGACCUUCUUUCACC against PPP3CB it is 0.354.

Sequence UGGAUAGCGGUCCUCAUCC against IL17C yielded a seed-corrected z-score of 1. The figure for UGACUGGAUAUAUCCACUG against RAB20 is 0.37; for UUGACAAAAGUGAGGAUCG against LGALS14 it is 0.5; for UAUCUAGUAGUAGUUCACC against CAB39 it is 0.229.
